Data on 36 molecules can be found in PubChem BioAssay.

The first experiment deals with Noggin (protein binding on small-molecule microarray). In words: Noggin binders on small-molecule microarray, primary screen, biochemical, 635/667 nm fluorescence (AID 1095).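 Also: score merges 667 nm feature fluorescence with signal to noise over triplicate slides.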 As to conditions: 635 nm fluorescence, higher = more signal.
In the case of `COc1ccc(COC(=O)NN=C2C[C@@H](O)[C@@H](O)[C@@H]3[C@@H]4C(=O)N(Cc5ccccc5)C(=O)[C@@H]4CC[C@H]23)cc1`, the composite z-score was -1.24. `CO[C@H]1COC(=O)[C@@H](C)COC(=O)[C@@H](OCc2ccccc2)C=C[C@@H]1C` had a composite z-score of 0.172. On to `COc1ccc(O[C@H]2C=C[C@@H](c3ccccc3)O[C@@H]2CON=C(C)CCN2CCc3nc(-c4ccccc4)c(-c4ccccc4)cc3C2)cc1`, for which the composite z-score is 0.111.

`CCN1C(=O)[C@H]2[C@H]3[C@H](O)[C@H](O)CC(=O)[C@H]3CC[C@H]2C1=O` registered a composite z-score of 0.675. Still for that read-out and setting: in the case of `CCCNC(=O)OC[C@H]1O[C@H](CCON=C(C)C)C=C[C@@H]1Oc1ccc(OC)cc1` it was 0.422; in that of `CCOC(=O)NN=C1C[C@@H](O)[C@@H](O)[C@@H]2[C@@H]3C(=O)N(c4ccc(F)cc4F)C(=O)[C@@H]3CC[C@@H]12`, 0.139; in that of `C[n+]1ccc(-c2ccc(CO)cc2)cc1`, 0.634.

In a further experiment the target is Neurogenic locus notch homolog protein 3 (Homo sapiens) (UniProt Q9UM47). The experiment in a line: NOTCH3 binders on small-molecule microarray, primary screen, biochemical, 635/667 nm fluorescence (AID 1096). As to conditions: NOTCH3 binding, 635 nm fluorescence, higher = more signal.
Chain of Neurogenic locus notch homolog protein 3 (Homo sapiens) (Q9UM47 whole entry, looked up): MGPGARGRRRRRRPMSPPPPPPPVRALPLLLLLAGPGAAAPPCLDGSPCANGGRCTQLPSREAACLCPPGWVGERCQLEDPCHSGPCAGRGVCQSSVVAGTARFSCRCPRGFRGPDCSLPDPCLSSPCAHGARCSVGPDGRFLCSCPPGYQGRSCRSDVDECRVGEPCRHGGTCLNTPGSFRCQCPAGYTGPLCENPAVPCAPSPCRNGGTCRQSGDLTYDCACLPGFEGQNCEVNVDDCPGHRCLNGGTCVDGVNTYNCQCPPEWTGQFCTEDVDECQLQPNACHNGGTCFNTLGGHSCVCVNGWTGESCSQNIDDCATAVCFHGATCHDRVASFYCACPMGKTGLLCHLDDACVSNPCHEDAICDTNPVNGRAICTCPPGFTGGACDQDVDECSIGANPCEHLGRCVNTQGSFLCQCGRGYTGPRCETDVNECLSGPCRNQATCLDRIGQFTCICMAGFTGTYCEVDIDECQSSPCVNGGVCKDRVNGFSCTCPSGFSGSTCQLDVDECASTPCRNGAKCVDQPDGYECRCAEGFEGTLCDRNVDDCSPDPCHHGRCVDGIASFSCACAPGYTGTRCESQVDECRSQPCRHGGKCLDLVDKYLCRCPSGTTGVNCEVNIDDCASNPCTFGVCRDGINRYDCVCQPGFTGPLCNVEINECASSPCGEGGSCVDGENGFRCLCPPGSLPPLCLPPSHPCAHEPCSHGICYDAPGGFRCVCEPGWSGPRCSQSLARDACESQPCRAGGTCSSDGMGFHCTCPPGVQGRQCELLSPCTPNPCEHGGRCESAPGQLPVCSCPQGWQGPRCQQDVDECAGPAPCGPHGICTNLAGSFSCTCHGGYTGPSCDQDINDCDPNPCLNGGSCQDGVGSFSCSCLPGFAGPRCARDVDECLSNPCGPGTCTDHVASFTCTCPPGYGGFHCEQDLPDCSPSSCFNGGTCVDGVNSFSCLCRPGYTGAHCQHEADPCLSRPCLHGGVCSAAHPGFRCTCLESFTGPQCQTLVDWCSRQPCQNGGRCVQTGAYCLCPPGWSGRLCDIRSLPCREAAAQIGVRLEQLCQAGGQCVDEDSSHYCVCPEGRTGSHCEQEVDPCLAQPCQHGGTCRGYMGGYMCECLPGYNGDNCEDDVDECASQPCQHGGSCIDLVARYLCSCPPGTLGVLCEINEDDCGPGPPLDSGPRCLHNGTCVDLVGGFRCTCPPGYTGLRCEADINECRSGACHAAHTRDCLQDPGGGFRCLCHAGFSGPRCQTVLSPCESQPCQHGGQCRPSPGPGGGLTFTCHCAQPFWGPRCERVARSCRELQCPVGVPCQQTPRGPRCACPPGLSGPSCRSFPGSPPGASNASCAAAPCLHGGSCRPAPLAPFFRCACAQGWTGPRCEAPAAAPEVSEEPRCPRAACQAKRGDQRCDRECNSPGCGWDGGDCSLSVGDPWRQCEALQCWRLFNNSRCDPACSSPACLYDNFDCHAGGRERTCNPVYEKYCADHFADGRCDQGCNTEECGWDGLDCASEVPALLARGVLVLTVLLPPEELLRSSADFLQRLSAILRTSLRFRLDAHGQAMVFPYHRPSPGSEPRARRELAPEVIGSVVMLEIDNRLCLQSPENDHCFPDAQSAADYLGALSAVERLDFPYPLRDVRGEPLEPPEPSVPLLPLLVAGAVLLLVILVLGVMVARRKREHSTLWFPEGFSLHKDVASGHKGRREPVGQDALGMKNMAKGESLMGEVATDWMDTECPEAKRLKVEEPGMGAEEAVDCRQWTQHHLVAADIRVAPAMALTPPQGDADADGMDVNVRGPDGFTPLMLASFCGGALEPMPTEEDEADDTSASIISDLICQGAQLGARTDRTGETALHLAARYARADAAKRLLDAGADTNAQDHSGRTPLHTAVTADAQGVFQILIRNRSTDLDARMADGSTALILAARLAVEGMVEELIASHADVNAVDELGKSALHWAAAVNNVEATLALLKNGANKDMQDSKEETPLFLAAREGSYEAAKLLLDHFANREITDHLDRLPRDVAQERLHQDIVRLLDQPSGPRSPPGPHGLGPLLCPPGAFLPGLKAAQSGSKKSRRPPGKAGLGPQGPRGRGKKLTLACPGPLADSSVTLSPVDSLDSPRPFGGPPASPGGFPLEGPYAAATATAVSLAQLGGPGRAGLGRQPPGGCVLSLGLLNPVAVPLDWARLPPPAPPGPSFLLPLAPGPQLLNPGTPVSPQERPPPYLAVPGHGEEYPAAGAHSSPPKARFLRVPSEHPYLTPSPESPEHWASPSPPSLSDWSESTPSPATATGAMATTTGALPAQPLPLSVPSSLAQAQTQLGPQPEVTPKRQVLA
For `CO[C@H]1COC(=O)CC=C[C@H](C)[C@@H](OC)COC(=O)[C@@H](C)NC(=O)CC=C[C@@H]1C`, the composite z-score was 0.0946.

With `CCOC(=O)[C@H](Cc1ccccc1)NC(=O)OC1CC(CCC2CC(CC)=NO2)OC2(CCCC(COC(=O)NCCC(C)C)O2)C1` (stereo partly drawn), the composite z-score is -0.0258. The same measure, in the same setting: in the case of `CC(C)CON=C1C[C@@H](O)[C@@H](O)[C@@H]2[C@@H]3C(=O)N(c4ccc(F)cc4F)C(=O)[C@@H]3CC[C@H]12` it was 1.08; in that of `CC(C)(C)N1C(=O)[C@H]2[C@H]3[C@H](O)[C@H](O)CC(=NO[C@@H]4O[C@H](CO)[C@@H](O)[C@H](O)[C@H]4O)[C@H]3CC[C@H]2C1=O`, 0.155; in that of `COC(=O)C=CCCc1coc(C=CCNC(=O)OC)n1`, 1.08. `Cc1ccc(S(=O)(=O)OC[C@H]2CN3[C@H](c4ccc(Br)cc4)[C@@H](C)CC[C@H]3C(=O)O2)cc1` displayed a composite z-score of 0.323. Still for that read-out and setting: under `CO[C@@H]1COC(=O)[C@@H](C)NC(=O)CC=C[C@@H](C)[C@H](NS(=O)(=O)c2ccc(C)cc2)COC(=O)[C@H](C)NC(=O)CC=C[C@H]1C` stands 0.225; under `COC(=O)[C@H](C)NC(=O)CCC1CC(OC(=O)NCc2ccc3c(c2)OCO3)CC2(CCCC(COC(=O)NCC3CCCCC3)O2)O1` (stereo partly drawn), 1.1. `C#CCCCON=C1C[C@@H](O)[C@@H](O)[C@@H]2[C@@H]3C(=O)N(C(C)(C)C)C(=O)[C@@H]3CC[C@H]12` yielded a composite z-score of -0.326. Still for that read-out and setting: under `CCOC(=O)NN=C1C[C@@H](O)[C@@H](O)[C@@H]2[C@@H]3C(=O)N(C(C)(C)C)C(=O)[C@@H]3CC[C@H]12` stands 0.235; under `C[C@H]1COC(=O)[C@@H]2CCCN2C(=O)[C@@H](C)COC(=O)[C@H](Cc2ccccc2)NC1=O`, 0.889. With `CCOC(=O)NN=C1C[C@@H](O)[C@@H](O)[C@@H]2[C@@H]3C(=O)N(c4cccc(Oc5ccccc5)c4)C(=O)[C@@H]3CC[C@H]12`, the composite z-score was 0.589.

As for `CCOC(=O)C1=NO[C@@]2(C=C(Br)C3(OCCCO3)[C@H]3O[C@H]32)C1`, the composite z-score was determined as 0.91. Still for that read-out and setting: in the case of `CO[C@@H]1COC(=O)[C@H](CCSC)NC(=O)CC=C[C@@H](C)COC(=O)CCC[C@H]1C` it was 0.249. `CCOC(=O)[C@H](Cc1ccccc1)NC(=O)CCC1CC(OC(=O)NCc2cccc3ccccc23)CC2(CCCC(COC(=O)NCCC(C)C)O2)O1` (stereo partly drawn) registered a composite z-score of -0.435.

`CC[C@@H](c1ccccc1)n1c(=O)n2n(c1=O)[C@H]1[C@H](O)[C@@H]3O[C@@H]3C(=O)[C@H]1CC2`: the composite z-score came out at 0.285.

`CCc1cc2c(nc1CC)CCN(CCC(C)=NO[C@H](C)c1cn([C@H](CO)Cc3ccccc3)nn1)C2` registered a composite z-score of -0.171. As for `CCOC(=O)[C@H](CC(C)C)NC(=O)CCC1CC(OC(=O)NCc2ccc3c(c2)OCO3)CC2(CCCC(COC(=O)NCC(c3ccccc3)c3ccccc3)O2)O1` (stereo partly drawn), the composite z-score is 0.79. As for `CCOC(=O)CCN1C(=O)[C@H]2[C@H]3[C@H](O)[C@H](O)CC(=NOCC(C)C)[C@H]3CC[C@H]2C1=O`, the composite z-score was -0.0186. The same measure, in the same setting: under `O=C1[C@H]2[C@H]3[C@H](O)[C@H](O)CC(=NOCc4ccccc4)[C@@H]3CC[C@H]2C(=O)N1C[C@@H]1CCCO1` stands 0.237; under `CCOC(=O)[C@H](CC(C)C)NC(=O)CCC1CC(OC(=O)NCc2cccc3ccccc23)CC2(CCCC(COC(=O)NCC3CCCCC3)O2)O1` (stereo partly drawn), 0.818; under `CC(C)=CCCC(C)=CCON=C1C[C@@H](O)[C@@H](O)[C@@H]2[C@@H]3C(=O)N(c4cccc(Oc5ccccc5)c4)C(=O)[C@@H]3CC[C@@H]12`, 0.751. `O=C1[C@H]2[C@H]3[C@H](O)[C@H](O)CC(=NOC[C@@H](O)COCc4ccco4)[C@H]3CC[C@H]2C(=O)N1c1ccc(F)cc1F` registered a composite z-score of -0.927. The molecule `COc1ccc(O[C@@H]2[C@H](O)CO[C@H]2C=Cc2ccccc2)cc1` displayed a composite z-score of -0.167. As to `COC(=O)[C@@H]1CC[C@H](C)[C@@H](c2ccc(C)cc2)N1C(=O)c1ccc(C=NO[C@@H]2O[C@H](COC(C)=O)[C@@H](OC(C)=O)[C@H](OC(C)=O)[C@H]2OC(C)=O)cc1`, the composite z-score turned out to be 0.864. In turn, `CO[C@H]1COC(=O)[C@H](C)NC(=O)[C@@H](C)COC(=O)[C@H]2CCCN2C(=O)CC=C[C@H]1C` returned a composite z-score of 0.358.

In turn, `CC(C)=CCCC(C)=CCON=C1C[C@@H](O)[C@@H](O)[C@@H]2[C@@H]3C(=O)N(c4ccc(F)cc4F)C(=O)[C@@H]3CC[C@H]12` returned a composite z-score of 1.09. The same measure, in the same setting: in the case of `COc1cc(O)c(C(=O)C=Cc2ccc3c(c2)OCO3)c(OC)c1` it was 0.124; in that of `COc1ccc(O[C@H]2C=C[C@@H](c3ccccc3)O[C@@H]2CON=C2[C@H]3CCn4c(=O)n(-c5ccccc5)c(=O)n4[C@H]3[C@H](O)[C@@H]3O[C@H]23)cc1`, 0.863; in that of `COc1ccc(COC(=O)NN=C2C[C@@H](O)[C@@H](O)[C@@H]3[C@@H]4C(=O)N(Cc5ccccc5)C(=O)[C@@H]4CC[C@H]23)cc1`, -0.0524. The same measure, in the same setting: under `CO[C@H]1COC(=O)[C@@H](C)COC(=O)[C@@H](OCc2ccccc2)C=C[C@@H]1C` stands -0.165; under `COc1ccc(O[C@H]2C=C[C@@H](c3ccccc3)O[C@@H]2CON=C(C)CCN2CCc3nc(-c4ccccc4)c(-c4ccccc4)cc3C2)cc1`, -0.183; under `CCN1C(=O)[C@H]2[C@H]3[C@H](O)[C@H](O)CC(=O)[C@H]3CC[C@H]2C1=O`, 0.386. In turn, `CCCNC(=O)OC[C@H]1O[C@H](CCON=C(C)C)C=C[C@@H]1Oc1ccc(OC)cc1` gave a composite z-score of -0.216. Same read-out and setting: under `CCOC(=O)NN=C1C[C@@H](O)[C@@H](O)[C@@H]2[C@@H]3C(=O)N(c4ccc(F)cc4F)C(=O)[C@@H]3CC[C@@H]12` stands 0.578. On the same count and under the same terms, in the case of `C[n+]1ccc(-c2ccc(CO)cc2)cc1` it was 1.06.
